In PubChem BioAssay AID652154 (Broad Institute, 2013):
Out of some 360,000 compounds screened, about 4,200 (1.2%) were called active.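 How the source made its calls: active means mean replicate inhibition at least 60% with every replicate also reaching 60%; inconclusive means only one of the two criteria is met; inactive means mean below 60% and not all replicates reaching 60%.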 Shown is part of a subset that was picked to be rich in actives.

Assay: inhibitors of PAX8-driven TPO luciferase reporter, primary screen, RMG-I cells, single concentration (AID 652154);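 further: luciferase light reporting Pax8 driven TPO promoter activity; plate controls were median of neutral control wells for no effect and mitoxantrone controls for full effect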
Conditions: SteadyGlo, 24 h, at 12.6 µM, active compounds read high
For `Cc1ccc(-c2ccc3c(c2)O[C@H](CN(C)C(=O)CC2CC2)[C@@H](C)CN([C@H](C)CO)S3(=O)=O)cc1`, the inhibition was 11.8% (inactive).
In the case of `CCCCc1c(-c2ccc(Cl)cc2)ncn1CCc1ccccc1OC`, the inhibition is reported as 33.1% (inactive).
In the case of `OC[C@@H]1[C@H](c2ccc(C#CC3CC3)cc2)[C@@H]2CN(CCC(F)(F)F)CCCCN12`, the inhibition is reported as -6.92% (inactive).
For `CCOc1cc(/C=N/NC(=O)CN2CCCCC2)ccc1O`, the inhibition was 3.31% (inactive).
For `O=C(C[C@@H]1CC[C@@H]2[C@H](COC[C@@H](O)CN2C(=O)c2ccccc2F)O1)N1CCOCC1`, the inhibition was 5.42% (inactive).
For `C[C@H](CO)N1C[C@H](C)[C@@H](CN(C)Cc2ccccn2)Oc2ncc(C3=CCCC3)cc2C1=O`, the inhibition was -41% (inactive).
With `CO[C@@H]1CN(C)C(=O)c2cc(NS(C)(=O)=O)ccc2OC[C@H](C)N(C(=O)C2CC2)C[C@@H]1C` the inhibition was -16.6% (inactive).
For `C[C@H]1CCCCO[C@@H](CN(C)S(=O)(=O)c2cccs2)[C@@H](C)CN([C@@H](C)CO)C(=O)c2cc(NS(=O)(=O)c3ccc(Cl)cc3)ccc2O1`, the inhibition was 78.6% (active).
With `Cc1ccc(C)c(OCC(=O)N2CCN(C(=O)c3ccco3)CC2)c1` the inhibition was 64.3% (active).
With `C[C@@H]1CN([C@@H](C)CO)C(=O)c2cc(NS(=O)(=O)c3ccccc3)ccc2O[C@H]1CN(C)CC1CC1` the inhibition was -3.75% (inactive).
For `COC(=O)CSc1nnc(NC(=O)CCc2ccccc2)s1`, the inhibition was -0.955% (inactive).
For `COc1cc(OC)c(C(=O)Nc2ccccc2-c2ccccc2)cc1OC`, the inhibition was -10.7% (inactive).
For `COc1ccccc1NC(=O)N1CC(=O)N2[C@H](C1)[C@H](c1ccc(C#Cc3ccccc3)cc1)[C@@H]2CO`, the inhibition was 61.7% (active).
In the case of `COc1ccc(S(=O)(=O)N(C)C[C@H]2OCCCC[C@@H](C)Oc3ccc(NC(=O)NC(C)C)cc3C(=O)N([C@H](C)CO)C[C@H]2C)cc1`, the inhibition is reported as 17% (inactive).
With `Cc1noc(C)c1NC(=O)N(C)C[C@H]1OCCCC[C@H](C)Oc2ccc(NC(=O)Nc3ccccc3)cc2C(=O)N([C@H](C)CO)C[C@@H]1C` the inhibition was 8.48% (inactive).
In the case of `COc1ccccc1-c1ccc([C@H]2[C@H](CO)N(C(=O)C3CC3)C23CN(C(C)=O)C3)cc1`, the inhibition is reported as 1.61% (inactive).
For `COCC(=O)Nc1ccc2c(c1)C(=O)N(C)C[C@@H](OC)[C@@H](C)CN(C(=O)Cc1ccccn1)[C@@H](C)CO2`, the inhibition was -15.1% (inactive).
For `CN1C[C@@H]2[C@H](c3ccccc31)[C@H](CO)N2C(=O)Nc1ccc(F)cc1`, the inhibition was -2.1% (inactive).
With `O=C(CCOc1ccccc1)NCc1ccccc1` the inhibition was -18.5% (inactive).
With `Cc1ccc(/C=N/NC(=O)CSc2nc3ccccc3o2)cc1` the inhibition was -83% (inactive).
With `C[C@H]1CCCCO[C@H](CN(C)Cc2ccccc2)[C@@H](C)CN([C@@H](C)CO)C(=O)c2cc(NC(=O)NC3CCCCC3)ccc2O1` the inhibition was 5.95% (inactive).
With `CNC(=O)C[C@H]1CC[C@@H]2[C@@H](COc3ccc(NC(=O)c4ccc(F)c(F)c4)cc3C(=O)N2C)O1` the inhibition was -18.3% (inactive).
For `COc1ccccc1-c1ccc2c(c1)[C@H]1[C@H](CCN1S(=O)(=O)c1ccccc1)[C@@H](CO)N2`, the inhibition was 48.7% (inactive).
In the case of `O=C(C[C@@H]1CC[C@H](NS(=O)(=O)c2cccc(F)c2)[C@H](CO)O1)N1CCCCC1`, the inhibition is reported as 2.78% (inactive).
With `O=C(Cn1cnc2ccccc2c1=O)NNC(=O)c1ccccc1F` the inhibition was 0.953% (inactive).
For `CN(C[C@@H]1[C@H](c2ccccc2)[C@@H](CO)N1Cc1ccccn1)S(C)(=O)=O`, the inhibition was -9.74% (inactive).
With `COc1ccccc1-n1cn[nH]c1=S` the inhibition was 8.11% (inactive).
With `C[C@@H]1CN([C@@H](C)CO)C(=O)c2cc(-c3cncnc3)cnc2O[C@H]1CN(C)Cc1cncnc1` the inhibition was -3.91% (inactive).
In the case of `O=C(CN1C(=O)c2ccccc2S1(=O)=O)N1CCc2ccccc21`, the inhibition is reported as 90.5% (active).
In the case of `O=C(C[C@@H]1CC[C@@H]2[C@H](COC[C@H](O)CN2Cc2cccc(C(F)(F)F)c2)O1)NCc1ccc(F)cc1`, the inhibition is reported as 19.6% (inactive).
With `C[C@@H]1CCCCO[C@H](CN(C)Cc2ccc(Cl)c(Cl)c2)[C@@H](C)CN([C@@H](C)CO)C(=O)c2cc(NC(=O)Nc3ccccc3)ccc2O1` the inhibition was 93.9% (active).
In the case of `O=C(Nc1ccccc1F)N1CC(=O)N2[C@H](C1)[C@@H](c1ccc(C#CC3CC3)cc1)[C@@H]2CO`, the inhibition is reported as -14.6% (inactive).
In the case of `O=C(c1ccncc1)N1CC(=O)N2[C@H](CO)[C@@H](c3ccc(-c4cccnc4)cc3)[C@H]2C1`, the inhibition is reported as 7.54% (inactive).
In the case of `Cc1cccc(NC(=O)c2ccc([N+](=O)[O-])o2)c1`, the inhibition is reported as 86.2% (active).
For `C[C@@H]1CN([C@H](C)CO)S(=O)(=O)c2ccc(/C=C/c3ccccc3)cc2O[C@@H]1CN(C)Cc1ccccc1`, the inhibition was 31% (inactive).
In the case of `O=C(NCC1CC1)[C@@H]1[C@@H](CO)[C@@H]2Cn3c(ccc(C4=CCCC4)c3=O)[C@H]1N2CCC(F)(F)F`, the inhibition is reported as -4.22% (inactive).
With `Cc1ccc(S(=O)(=O)Nc2ccc3c(c2)CC(=O)N([C@@H](C)CO)C[C@H](C)[C@H](CN(C)Cc2ccccc2)O3)cc1` the inhibition was -12.9% (inactive).
With `C[C@H](CO)N1C[C@H](C)[C@@H](CN(C)S(=O)(=O)c2ccc([N+](=O)[O-])cc2)OCc2ccccc2-c2c(n(C)c3ccccc23)C1=O` the inhibition was 16.1% (inactive).
With `O=C(c1ccncc1)N1CCCCN2[C@H](CO)[C@@H](c3ccc(C#Cc4ccccn4)cc3)[C@H]2C1` the inhibition was 5.08% (inactive).
In the case of `CC(C)NC(=O)N[C@@H]1CC[C@H](CCn2cc(-c3ccccc3)nn2)O[C@H]1CO`, the inhibition is reported as -6.01% (inactive).
For `C[C@@H]1CCCCO[C@@H](CN(C)S(C)(=O)=O)[C@H](C)CN([C@@H](C)CO)C(=O)c2cc(NS(=O)(=O)c3ccc(F)cc3)ccc2O1`, the inhibition was 6.52% (inactive).
In the case of `CO[C@H]1CN(C)C(=O)c2cc(NC(=O)c3ccc4c(c3)OCO4)ccc2OC[C@@H](C)N(CCC(F)(F)F)C[C@H]1C`, the inhibition is reported as -3.09% (inactive).
With `C[C@H]1CN([C@@H](C)CO)S(=O)(=O)c2ccc(C#CC3CCCC3)cc2O[C@H]1CN(C)C(=O)Cc1ccncc1` the inhibition was 32.9% (inactive).
With `COc1ccc(NC(=O)Nc2ccc3c(c2)C(=O)N([C@@H](C)CO)C[C@H](C)[C@H](CN(C)Cc2ccc(C(F)(F)F)cc2)OCCCC[C@H](C)O3)cc1` the inhibition was 71.6% (active).
In the case of `COc1ccc(CNC(=O)COC(=O)C(CCSC)N2C(=O)c3ccccc3C2=O)cc1` (stereo unspecified), the inhibition is reported as -2% (inactive).
With `COc1cccc2c1C(=O)c1c(O)c3c(c(O)c1C2=O)CC(O)(C(C)=NNC(=O)c1ccc(Cl)c(Cl)c1)CC3OC1CC(N)C(O)C(C)O1` (stereo unspecified) the inhibition was 107% (active).
In the case of `CO[C@@H]1CN(C)C(=O)c2cc(NC(=O)c3cnccn3)ccc2OC[C@@H](C)N(CC2CC2)C[C@H]1C`, the inhibition is reported as 6.97% (inactive).
With `CCS(=O)(=O)Nc1ccc2c(c1)C(=O)N(C)[C@@H]1CC[C@@H](CC(=O)N3CCCCC3)O[C@H]1CO2` the inhibition was -5.14% (inactive).
In the case of `Nc1nc2c(ncn2[C@@H]2O[C@H](C(=O)N[C@H](Cc3ccccc3)C(=O)NCC3CCCCC3)[C@@H](O)[C@H]2O)c(=O)[nH]1`, the inhibition is reported as -4.88% (inactive).
In the case of `C[C@H](NC(=O)C[C@H]1C=C[C@H](NS(=O)(=O)c2cccc(F)c2)[C@@H](CO)O1)c1ccccc1`, the inhibition is reported as -17.2% (inactive).
In the case of `CC(OC(=O)/C=C/c1ccccc1)C(=O)NC1CCCCC1C` (stereo unspecified), the inhibition is reported as -9.75% (inactive).
In the case of `CC(=O)Nc1ccc(C=CC(=O)c2ccc([N+](=O)[O-])cc2)cc1`, the inhibition is reported as 15.2% (inactive).
With `OC[C@@H]1[C@@H](c2ccc(-c3ccccc3F)cc2)[C@@H]2CN(Cc3cncnc3)CCCCN12` the inhibition was 4.63% (inactive).
With `CCc1cccc(NC(=O)O[C@H]2[C@H](OC(=O)Nc3ccccc3-c3ccccc3)[C@H](OC(=O)Nc3ccccc3-c3ccccc3)[C@@H](OC)O[C@@H]2CO)c1` the inhibition was 43.4% (inactive).
With `C[C@H](CO)N1C[C@H](C)[C@H](CN(C)CC2CC2)Oc2ccc(NC(=O)c3ccncc3)cc2C1=O` the inhibition was -14.7% (inactive).
With `COc1ccc(C[C@@H]2CCc3cnnn3COC[C@H](c3ccccc3)NC2=O)cc1` the inhibition was 1.19% (inactive).
In the case of `O=C(C1CCC1)N1CCCCN2[C@H](CO)[C@H](c3ccc(-c4cccc(F)c4)cc3)[C@H]2C1`, the inhibition is reported as 84.3% (active).
For `C[C@@H]1CN([C@H](C)CO)C(=O)Cc2cc(NC(=O)Nc3ccc4c(c3)OCO4)ccc2O[C@H]1CN(C)Cc1ccc(C(F)(F)F)cc1`, the inhibition was 13.6% (inactive).
With `COc1ccc(C#Cc2ccc3c(c2)[C@]2(C(=O)N3)[C@H](c3ccccc3OCCO)N3[C@H](c4ccccc4)[C@H](c4ccccc4)OC(=O)[C@H]3[C@@H]2C(=O)N2CCCCCCC2)cc1` the inhibition was 0.581% (inactive).
With `COc1ccc(NC(=O)Nc2ccc3c(c2)C(=O)N([C@H](C)CO)C[C@@H](C)[C@H](CN(C)Cc2ccc(Cl)c(Cl)c2)OCCCC[C@@H](C)O3)cc1` the inhibition was 57.5% (inactive).
For `O=C(C[C@@H]1CC[C@@H]2[C@H](COC[C@H](O)CN2C(=O)c2ccncc2)O1)NCc1cc(F)cc(F)c1`, the inhibition was -12.3% (inactive).
